HT1080 IDH1KD tx: toxicity to HT-1080 IDH1 knockdown cells (counter line); 360,000 tested, 2% active; Potency, µM (titrated, usually from 46.1 µM), most hits filed as cytotoxic; HT-1080 IDH1 knockdown viability, ATP luminescence, 48 h
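Assay cells: HT-1080 with IDH1 knockdown, 750 per well, RPMI/5% FBS. Exposure: 48 h at 37 °C following 2 h pre-incubation. Read: CellTiter-Glo luminescence; fitted concentration-response, curve class assigned.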
IL-1B inflam inh: inhibitors of inflammasome signaling (IL-1 beta secretion); THP-1 LPS/ATP IL-1B secretion, AlphaLISA, 16 h; hits give low values; activity change, % at 57.5 µM; 360,000 tested, 4.7% active; AID 743279; in the data active means activity change below about -50%; inconclusive means mostly about -30% to -49%
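THP-1 cells pretreated 1 hr with compounds (up to 57.5 uM final), then stimulated with LPS (250 ng/mL final) plus ATP (1.25 mM final); secreted IL-1B measured by AlphaLISA after 16 hr, decreased signal indicating inhibition.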
HT1080NT lethal: kills 2HG-producing HT-1080-NT fibrosarcoma cells. HT-1080-NT fibrosarcoma viability, CellTiter-Glo ATP luminescence, 48 h. Potency, µM (series often up to 46.1 µM), most hits filed as cytotoxic. 360,000 tested, 1.6% active. AID 686970;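 further: NT is the 2HG producing partner of a matched IDH1 knockdown line; nearly all actives have a fitted effect of over 55% in size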
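750 cells/well, RPMI + 5% FBS; 2 h settle, compound pin-transfer, 48 h at 37 degrees C. CellTiter-Glo 10 min RT, luminescence. Normalized to DMSO and media-only wells.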
ALOX12 inh: ALOX12 (human) lipoxygenase inhibition | P18054 | purified 12hLO, xylenol orange hydroperoxide absorbance | Potency, µM (series often up to 108 µM), actives largely listed as inhibitors | 580,000 tested, 1.1% active | AID 1671190
Target sequence (P18054 whole entry, looked up): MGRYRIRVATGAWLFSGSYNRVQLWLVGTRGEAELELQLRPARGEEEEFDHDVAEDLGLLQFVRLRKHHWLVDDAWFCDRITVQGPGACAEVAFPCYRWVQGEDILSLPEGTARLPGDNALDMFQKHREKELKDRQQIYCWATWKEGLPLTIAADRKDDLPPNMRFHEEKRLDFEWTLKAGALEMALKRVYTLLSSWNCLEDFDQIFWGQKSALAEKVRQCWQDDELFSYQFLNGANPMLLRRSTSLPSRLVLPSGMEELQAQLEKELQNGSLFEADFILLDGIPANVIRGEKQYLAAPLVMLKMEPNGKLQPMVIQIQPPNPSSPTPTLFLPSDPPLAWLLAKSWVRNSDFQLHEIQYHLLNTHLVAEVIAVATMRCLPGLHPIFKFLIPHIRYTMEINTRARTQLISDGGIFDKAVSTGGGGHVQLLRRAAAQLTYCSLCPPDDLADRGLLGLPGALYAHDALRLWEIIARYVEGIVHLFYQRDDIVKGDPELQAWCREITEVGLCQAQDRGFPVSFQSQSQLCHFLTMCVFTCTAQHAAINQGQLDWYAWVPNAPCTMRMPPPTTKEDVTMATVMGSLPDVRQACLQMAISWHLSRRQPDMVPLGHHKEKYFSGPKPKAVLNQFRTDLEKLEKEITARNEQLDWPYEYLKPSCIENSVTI
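Purified human 12hLO at 150 nM in 25 mM Hepes, 0.01% Triton X-100, pH 7.0, preincubated 15 min at room temperature with compound. Reaction started with 40 uM arachidonic acid, 30 min at room temperature. Hydroperoxide measured by Fe-xylenol orange, 573/405 nm absorbance ratio.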
DT40 TDP1 no CPT: qHTS for Inhibitors of human tyrosyl-DNA phosphodiesterase 1 (TDP1): qHTS in cells in absence of CPT; AID 686978, 2013; 420,000 tested, 15% active; DT40 Tdp1-/- hTDP1 cells, no CPT, ATP luminescence, 48 h; Potency, µM (highest dose often 46.2 µM), usual class: inhibitors; further: nearly all actives have a fitted effect of over 55% in size
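Chicken DT40 Tdp1-/- cells complemented with human TDP1, screened without camptothecin (DMSO vehicle only), 400 cells/well. Compounds pin-transferred, cells incubated at 37 °C for at least 48 hr. Growth read as ATP-dependent luminescence (CellTiter-Glo, 30 min at RT).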
TDP1 cell CPT: growth inhibition of DT40 Tdp1-/-;hTDP1 cells with camptothecin (screen for TDP1 inhibitors) | chicken DT40 Tdp1-/-;hTDP1 cells + 20 nM CPT, ATP luminescence, 48 h | Potency, µM (top dose mostly 46.2 µM), actives largely listed as inhibitors | 420,000 tested, 12% active | AID 686979; further: nearly all actives have a fitted effect of over 55% in size
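Cell growth measured by CellTiter-Glo luminescence after a minimum 48 h, 37 C compound exposure with 20 nM CPT in Tdp1-knockout DT40 cells stably expressing hTDP1, seeded 400/well; qHTS titration format.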
Each line names hits and unclear results; the compound was inactive in the other large screens. This is one part of a sample in which hits are shown more often than they occur. Unless noted, the call rests on the fitted dose curve; in most records, active means well fitted curve in the direction sought with a large enough effect; inconclusive means small, poorly fitted or top-dose-only effect, or another doubt; inactive means no such curve, though single readings can be large; an effect the other way counts as inactive or inconclusive.

CCOC(=O)Cn1c(=O)n(Cc2ccco2)c(=O)c2ccc(C(=O)NCCc3ccccc3)cc21	DT40 TDP1 no CPT 23µM, TDP1 cell CPT 18µM
CC(C)NC(=O)c1onc(CSc2ccc(F)c(F)c2)c1C(=O)O	ALOX12 inh 31.6µM
Cc1cc(C)n2c(NC3CCCCC3)c(-c3ccccn3)nc2n1	DT40 TDP1 no CPT 23.1µM, TDP1 cell CPT inconclusive
Cn1c(C(=O)NCc2ccc(F)cc2)cc2cc(Cl)ccc21	none (no result: HT1080 IDH1KD tx, IL-1B inflam inh, HT1080NT lethal, DT40 TDP1 no CPT, TDP1 cell CPT)
CC(C)NC(=O)NC[C@H]1COCc2nc3cc(C(F)(F)F)ccc3n21	none (no result: HT1080 IDH1KD tx, IL-1B inflam inh, HT1080NT lethal, DT40 TDP1 no CPT, TDP1 cell CPT)
COc1cccc(-c2nnc(SCC(=O)N(C3CCCCC3)C3CCS(=O)(=O)C3)n2C)c1 (stereo unspecified)	none (no result: HT1080 IDH1KD tx, IL-1B inflam inh, HT1080NT lethal, DT40 TDP1 no CPT, TDP1 cell CPT)
COCCOc1ccc(-c2ccc(C#N)cc2)cc1	none (no result: HT1080 IDH1KD tx, IL-1B inflam inh, HT1080NT lethal, DT40 TDP1 no CPT, TDP1 cell CPT)
Cn1c(SCC(=O)NCc2ccc3c(c2)OCCCO3)nnc1-c1cccs1	none (no result: HT1080 IDH1KD tx, IL-1B inflam inh, HT1080NT lethal, DT40 TDP1 no CPT, TDP1 cell CPT)
CCN(CC)c1ccc(C=Nc2ccc(S(N)(=O)=O)cc2)cc1	none (no result: HT1080 IDH1KD tx, IL-1B inflam inh, HT1080NT lethal, DT40 TDP1 no CPT, TDP1 cell CPT)
Cc1oc(-c2cccc(F)c2)nc1CN1CCCN(C(=O)c2ccco2)CC1	ALOX12 inh inconclusive
O=C(COC(=O)c1ccc(O)cc1O)NC1CCCCCC1	DT40 TDP1 no CPT inconclusive, TDP1 cell CPT inconclusive
CCOC(=O)CNc1nc(-c2ccccc2)c2cc(C)ccc2n1	none (no result: HT1080 IDH1KD tx, IL-1B inflam inh, HT1080NT lethal, DT40 TDP1 no CPT, TDP1 cell CPT)
N#Cc1ccnc(Sc2ccc(F)cc2)c1	none (no result: HT1080 IDH1KD tx, IL-1B inflam inh, HT1080NT lethal, DT40 TDP1 no CPT, TDP1 cell CPT)
C=CCc1cccc(/C=N/NC(=O)CCC(=O)Nc2ccc(C)cc2)c1O	HT1080 IDH1KD tx inconclusive, DT40 TDP1 no CPT 10.3µM, TDP1 cell CPT 14.6µM
Cc1ccccc1-c1nnn(Cc2cc(=O)oc3c(C)c(C)ccc23)n1	none (no result: HT1080 IDH1KD tx, IL-1B inflam inh, HT1080NT lethal, DT40 TDP1 no CPT, TDP1 cell CPT)
O=C(Nc1ccc(C(F)(F)F)cc1)c1nn(-c2ccccc2)c(=O)c2ccccc12	none (no result: HT1080 IDH1KD tx, IL-1B inflam inh, HT1080NT lethal, DT40 TDP1 no CPT, TDP1 cell CPT)
CCOC(=O)c1cc(-c2ccccc2)n(CCC(=O)NC2CCCCC2)c1C	DT40 TDP1 no CPT 13µM, TDP1 cell CPT inconclusive (no result: HT1080 IDH1KD tx, IL-1B inflam inh, HT1080NT lethal)
CNC(=O)c1cc2c(cn1)[nH]c1ccccc12	HT1080NT lethal inconclusive, DT40 TDP1 no CPT inconclusive, TDP1 cell CPT inconclusive
CN(C)CCNC(=O)c1onc(CSc2ccc(F)cc2)c1C(=O)NCCN(C)C	none
COc1ccccc1C(c1nnnn1CCc1ccccc1)N1CCCCCC1 (stereo unspecified)	HT1080 IDH1KD tx inconclusive, HT1080NT lethal inconclusive, DT40 TDP1 no CPT 23.1µM, TDP1 cell CPT inconclusive
CCOc1ccc(C(=O)c2ccc(OC)c(O)c2O)cc1	DT40 TDP1 no CPT inconclusive, TDP1 cell CPT 21µM (no result: HT1080 IDH1KD tx, IL-1B inflam inh, HT1080NT lethal, ALOX12 inh)
O=C(O)c1ccc(-c2ccc(/C=N/O)o2)cc1	none (no result: HT1080 IDH1KD tx, IL-1B inflam inh, HT1080NT lethal, DT40 TDP1 no CPT, TDP1 cell CPT)
O=C(Nc1ccc([N+](=O)[O-])cc1)NN1CCCCCC1	IL-1B inflam inh -99, DT40 TDP1 no CPT 15µM, TDP1 cell CPT 23µM
COc1ccc(CCNC(=O)Cn2c(=O)n(Cc3ccco3)c(=O)c3ccc(Cl)cc32)cc1OC	DT40 TDP1 no CPT 23µM, TDP1 cell CPT inconclusive
CCN(CC)Cc1cc(C(C)=O)ccc1OCC(C)C	ALOX12 inh inconclusive
CCOC(=O)C1(CCOc2ccccc2)CCN(Cc2ccc(OCC)c(CO)c2)CC1	HT1080NT lethal inconclusive, DT40 TDP1 no CPT 18µM, TDP1 cell CPT 15µM
CCOc1nc(C#N)nc(N2CCCCC2)n1	IL-1B inflam inh -92.2, DT40 TDP1 no CPT 14.6µM, TDP1 cell CPT 20.6µM
O=C(Nc1ccc(F)cc1)C1CCCN(c2ncnc3c2nc2n3CCCCC2)C1 (stereo unspecified)	ALOX12 inh inconclusive, DT40 TDP1 no CPT 12µM, TDP1 cell CPT 13µM (no result: HT1080 IDH1KD tx, IL-1B inflam inh, HT1080NT lethal)
